# Several values for one entry are separate records, joined by “and”; a condition that tells them apart may be missing. Identical values can stand only once. Activity calls are given as the source filed them. Where a call stands in place of a potency, no number is given. Calls come from the whole dose curve.
# Molecular target: Muscarinic acetylcholine receptor M1 (Homo sapiens) (UniProt P11229)
# Assay: Cholinergic receptor muscarinic 1 (CHRM1) small molecule agonists, cell-based qHTS assay (AID 1963589); note: nearly all actives have a fitted effect of over 35% in size
# Details: CHRM1-CHO cells, agonist mode, calcium flux fluorescence; series mostly up to 76.8 µM
# Summary of the method: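 Agonist-mode qHTS in CHO cells stably carrying human muscarinic M1. Intracellular calcium is tracked by fluorescence every second after compound transfer; each compound runs at 15 concentrations in three independent runs.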
# Potency is the fitted concentration of half-maximal effect.
# Sequence of Muscarinic acetylcholine receptor M1 (Homo sapiens) (P11229 whole entry, looked up): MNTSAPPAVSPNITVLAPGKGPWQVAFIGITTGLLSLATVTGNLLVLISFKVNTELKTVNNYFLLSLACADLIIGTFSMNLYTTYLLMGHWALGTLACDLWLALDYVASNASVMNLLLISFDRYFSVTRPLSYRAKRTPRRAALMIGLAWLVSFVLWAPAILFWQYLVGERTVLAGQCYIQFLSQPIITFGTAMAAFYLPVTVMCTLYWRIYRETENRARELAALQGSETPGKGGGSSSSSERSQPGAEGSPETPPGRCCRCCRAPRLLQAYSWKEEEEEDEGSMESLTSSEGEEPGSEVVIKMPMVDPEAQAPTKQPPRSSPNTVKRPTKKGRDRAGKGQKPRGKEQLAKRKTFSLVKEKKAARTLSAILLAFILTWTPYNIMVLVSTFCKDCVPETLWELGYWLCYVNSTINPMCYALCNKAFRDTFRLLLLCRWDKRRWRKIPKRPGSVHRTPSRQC
row,Compound,Potency
1,CCC/C=C/C=O,inactive
2,CCCCC(CC)COC(C)=O (stereo not drawn),inactive
3,NC[C@H](O)c1ccc(O)c(O)c1,inactive
4,CC/C=C\C/C=C\C/C=C\CCCCCCCC(=O)O,inactive
5,CCCCC(CC)COP(=O)(O)OCC(CC)CCCC (stereo not drawn),inactive
6,Oc1ccc2cc(SSc3ccc4cc(O)ccc4c3)ccc2c1,inactive
7,O=C(O)c1ccc(C(=O)O)c(C(=O)O)c1,inactive
8,CCN(CC)c1ccc(C(=O)c2ccccc2C(=O)O)c(O)c1,inactive
9,C=CC(=O)NCOCCCC,inactive
10,N[C@@H](Cc1c[nH]c2ccc(O)cc12)C(=O)O,inactive
11,O=C(O)c1ccccc1C(c1ccc(O)cc1)c1ccc(O)cc1,inactive
12,CCCCCCCCCCCCCC[P+](CCCC)(CCCC)CCCC,inactive
13,CC1COc2ccccc2N1C(=O)C(Cl)Cl (stereo not drawn),inactive
14,OC1CCCC1,inactive
15,S=C(NC1CCCCC1)NC1CCCCC1,inactive
16,CC(C)c1ccc(S(=O)(=O)O)cc1,inactive
17,CC(C)CC(C)O (stereo not drawn),inactive
18,OCC(CO)(CO)CO,inactive
19,O=C(COc1ccc(Cl)cc1)N1CCN(Cc2ccc3c(c2)OCO3)CC1,inactive
20,O=C1OC2(c3ccccc31)c1cc(Br)c(O)c(Br)c1Oc1c2cc(Br)c(O)c1Br,19.8 µM (active) and 22.5 µM (active) and 21.3 µM (active)
21,Cc1cc(OCCOCC[N+](C)(C)Cc2ccccc2)ccc1C(C)(C)CC(C)(C)C,inactive
22,NCCNCCNCCNCCN,inactive
23,CC(=O)OC1CC(C)OC(C)O1 (stereo not drawn),inactive

# Reference: PubChem BioAssay (Tox21)
